The subject of experiment [1] is Wnt5a (protein binding on small-molecule microarray). In words: Wnt5a binders on small-molecule microarray, primary screen, biophysical, 635/667 nm fluorescence (AID 1142).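 Also: fluorescence read at 667 nm with signal to noise per printed feature.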 As to conditions: 635 nm fluorescence, higher = more signal.
Experiment [2] in a line: cell viability in Huh7 cells, primary screen, cytotoxicity control for HCV replication inhibitor project, CellTiter-Glo luminescence, basal, 48 h (AID 1143).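 Also: Huh7 hepatoma cells carrying a hepatitis C replication reporter with no stimulus; test concentration not given here.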 As to conditions: Huh7 HCV replicon, higher = more signal, called active from +8 up or from −8 down. For orientation: In ATP-based viability assays light output follows the ATP content of the culture.
Experiment [3] in a line: P. aeruginosa biofilm formation inhibitors, primary screen, PAO1 strain, BacTiter-Glo luminescence, LB-PBS (AID 1144). To be noted: 12 h, higher = more signal.
Experiment [4] in a line: CREB reporter modulators without forskolin, primary screen, cell-based, PC12, CRE-LacZ reporter, unstimulated (AID 1145). As to conditions: no forskolin, luminescence, 4.5 h, higher = more signal, called active from +8 up or from −8 down.
Experiment [5] in a line: CREB reporter modulators under forskolin, primary screen, cell-based, PC12, CRE-LacZ reporter, forskolin-stimulated (AID 1146).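 Also: PC12 cells with 6xCRE LacZ reporter stimulated by forskolin 10 µM; beta-galactosidase reporter signal reflecting CREB driven transcription.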 To be noted: luminescence, 4.5 h, higher = more signal, called active from +8 up or from −8 down.
The target of experiment [6] is Streptavidin (Streptomyces avidinii) (UniProt P22629). Briefly: streptavidin binders on small-molecule microarray, primary screen, artefact control for SMM compound annotation, biophysical, 635/667 nm fluorescence (AID 1147).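 Also: signal reflects streptavidin binding to arrayed compounds as a control protein.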 As to conditions: streptavidin binding, higher = more signal.
The nature of experiment [7]: small-molecule binders of probe aInhba, primary screen, biochemical, small-molecule microarray, 635/667 nm fluorescence (AID 1148).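 Also: score merges 667nm spot fluorescence with signal-to-noise for antibody binding to printed compounds.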 As to conditions: higher = more signal.
Experiment [8] has as its target Torsin-1A (Homo sapiens) (UniProt O14656). In words: torsin A binders from cell lysate, primary screen, small-molecule microarray, wild-type, 635/667 nm (AID 1149). As to conditions: COS7 hTOR1A-WT lysate, 635 nm fluorescence, higher = more signal.
For experiment [9] the target is unchanged. Briefly: small-molecule binders of mutant TOR1A in lysate, primary screen, cell lysate, small-molecule microarray, COS7 lysate, 635/667 nm fluorescence (AID 1150).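 Also: score pools 667 nm emission and signal to noise measuring lysate protein binding.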 To be noted: COS7 hTOR1A mutant lysate, 635 nm fluorescence, higher = more signal.
The subject of experiment [10] is Sonic hedgehog protein (Shh). Briefly: small-molecule binders of Shh protein, primary screen, biochemical, small-molecule microarray, 635/667 nm fluorescence (AID 1151).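 Also: Shh protein binding to compounds spotted on small-molecule microarray slides; score combines spot fluorescence intensity with signal-to-noise across triplicate slides.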 As to conditions: small-molecule microarray binding, 635 nm fluorescence; higher = more signal.
Experiment [11] in a line: E. coli DRC41 culture turbidity changes, primary screen, E. coli filamentation inducer project, strain DRC41, OD650, 48 h (AID 1152).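 Also: E. coli MC1000 strain DRC41 lacking acrAB efflux pump and sulA.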 To be noted: E. coli DRC41 (acrAB sulA), higher = more signal, called active from +8 up or from −8 down.
Experiment [12] is described as follows: small-molecule binders of probe aLefty1, primary screen, biochemical, small-molecule microarray, 635/667 nm fluorescence (AID 1153).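 Also: score merges spot fluorescence with signal-to-noise ratio from the scanned slide images.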 To be noted: higher = more signal.
The nature of experiment [13]: PSAC antagonists in infected red cells, primary screen, cell-based, P. falciparum Indochina, OD700, 1 h (AID 1154). To be noted: P. falciparum Indochina infected RBC osmotic lysis, higher = more signal, called active from +8 up or from −8 down.
Experiment [14] is described as follows: PSAC antagonists in infected red cells, primary screen, cell-based, P. falciparum Indochina, OD700, 2 h (AID 1155).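 Also: lysis reports solute entry through the parasite surface anion channel PSAC; channel blockers reduce lysis of infected cells.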 As to conditions: P. falciparum Indochina infected erythrocytes, osmotic lysis OD700; higher = more signal, called active from +8 up or from −8 down.
Experiment [15] is described as follows: osmotic lysis modulators in infected erythrocytes, primary screen, PSAC antagonist project, cell-based, P. falciparum Indochina, OD700, 3 h (AID 1156). To be noted: higher = more signal, called active from +8 up or from −8 down.
Experiment [16] can be described thus: PSAC antagonists in infected red cells, primary screen, cell-based, P. falciparum Indochina, OD700, 18 h (AID 1157). To be noted: P. falciparum Indochina infected erythrocytes, osmotic lysis OD700, 18 h; higher = more signal, called active from +8 up or from −8 down.
Experiment [17] in a line: modulators of S6 phosphorylation in cells, primary screen, cell-based, A549, cytoblot, luminescence, serum-stimulated (AID 1158).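 Also: serum-stimulated A549 lung adenocarcinoma cells; signal is phosphorylated S6 detected by cytoblot immunostaining with HRP secondary.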 As to conditions: A549 phospho-S6 cytoblot, 5 h, higher = more signal.
Experiment [18] addresses NADPH oxidase 2 (Homo sapiens) (UniProt P04839). In words: NOX2-dependent H2O2 signal modulators, primary screen, NOX inhibitor project, cell-based, HEK293-NOX2, PMA-stimulated, Amplex Red fluorescence (AID 1159). Also: test concentration not given here. As to conditions: 45 min, higher = more signal, called active from +8 up or from −8 down.
The target of experiment [19] is NADPH oxidase 4 (Homo sapiens) (UniProt Q9NPH5). Briefly: NOX4-dependent H2O2 signal modulators, primary screen, NOX inhibitor project, cell-based, HEK293-NOX4, tetracycline-induced, Amplex Red fluorescence (AID 1160). As to conditions: 45 min, higher = more signal, called active from +8 up or from −8 down.
In experiment [20] the target is NADPH oxidase 5 (Homo sapiens) (UniProt Q96PH1). Briefly: NOX5-dependent H2O2 signal modulators, primary screen, NOX inhibitor project, cell-based, HEK293-NOX5, Amplex Red fluorescence (AID 1161). To be noted: HEK293-NOX5, ionomycin, 45 min, higher = more signal.

The source made the active and inactive calls. Unless noted, no rule for the calls is given here.

Chain of NADPH oxidase 2 (Homo sapiens) (P04839 whole entry, looked up): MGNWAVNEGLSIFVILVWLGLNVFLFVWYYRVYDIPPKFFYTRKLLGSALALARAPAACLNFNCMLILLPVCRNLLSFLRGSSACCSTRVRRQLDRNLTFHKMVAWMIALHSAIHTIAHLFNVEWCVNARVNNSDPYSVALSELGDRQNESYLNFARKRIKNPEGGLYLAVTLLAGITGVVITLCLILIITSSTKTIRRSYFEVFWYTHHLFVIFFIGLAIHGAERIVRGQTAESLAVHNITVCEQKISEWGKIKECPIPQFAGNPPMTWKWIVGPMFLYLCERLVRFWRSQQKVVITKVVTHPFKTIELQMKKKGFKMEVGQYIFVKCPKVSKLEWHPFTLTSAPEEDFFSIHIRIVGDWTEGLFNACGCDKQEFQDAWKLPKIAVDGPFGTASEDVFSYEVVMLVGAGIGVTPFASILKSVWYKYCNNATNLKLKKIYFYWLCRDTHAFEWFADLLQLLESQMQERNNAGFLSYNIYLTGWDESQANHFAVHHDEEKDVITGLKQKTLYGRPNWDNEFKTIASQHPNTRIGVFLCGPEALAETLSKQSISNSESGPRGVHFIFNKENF
Chain of Torsin-1A (Homo sapiens) (O14656 whole entry, looked up): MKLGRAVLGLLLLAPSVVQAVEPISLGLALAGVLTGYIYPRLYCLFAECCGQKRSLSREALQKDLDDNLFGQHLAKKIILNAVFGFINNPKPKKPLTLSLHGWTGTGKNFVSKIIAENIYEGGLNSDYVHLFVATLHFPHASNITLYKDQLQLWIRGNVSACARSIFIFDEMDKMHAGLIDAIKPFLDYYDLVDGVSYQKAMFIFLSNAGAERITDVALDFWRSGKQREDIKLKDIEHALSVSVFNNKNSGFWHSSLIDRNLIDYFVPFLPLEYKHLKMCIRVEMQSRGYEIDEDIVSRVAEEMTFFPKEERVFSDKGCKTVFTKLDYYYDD
Chain of Streptavidin (Streptomyces avidinii) (P22629 whole entry, looked up): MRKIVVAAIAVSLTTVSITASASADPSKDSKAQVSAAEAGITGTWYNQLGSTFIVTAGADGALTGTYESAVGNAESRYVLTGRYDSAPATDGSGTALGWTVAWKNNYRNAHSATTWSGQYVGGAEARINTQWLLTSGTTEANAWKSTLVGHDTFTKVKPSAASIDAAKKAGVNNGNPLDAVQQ
Chain of NADPH oxidase 5 (Homo sapiens) (Q96PH1 whole entry, looked up): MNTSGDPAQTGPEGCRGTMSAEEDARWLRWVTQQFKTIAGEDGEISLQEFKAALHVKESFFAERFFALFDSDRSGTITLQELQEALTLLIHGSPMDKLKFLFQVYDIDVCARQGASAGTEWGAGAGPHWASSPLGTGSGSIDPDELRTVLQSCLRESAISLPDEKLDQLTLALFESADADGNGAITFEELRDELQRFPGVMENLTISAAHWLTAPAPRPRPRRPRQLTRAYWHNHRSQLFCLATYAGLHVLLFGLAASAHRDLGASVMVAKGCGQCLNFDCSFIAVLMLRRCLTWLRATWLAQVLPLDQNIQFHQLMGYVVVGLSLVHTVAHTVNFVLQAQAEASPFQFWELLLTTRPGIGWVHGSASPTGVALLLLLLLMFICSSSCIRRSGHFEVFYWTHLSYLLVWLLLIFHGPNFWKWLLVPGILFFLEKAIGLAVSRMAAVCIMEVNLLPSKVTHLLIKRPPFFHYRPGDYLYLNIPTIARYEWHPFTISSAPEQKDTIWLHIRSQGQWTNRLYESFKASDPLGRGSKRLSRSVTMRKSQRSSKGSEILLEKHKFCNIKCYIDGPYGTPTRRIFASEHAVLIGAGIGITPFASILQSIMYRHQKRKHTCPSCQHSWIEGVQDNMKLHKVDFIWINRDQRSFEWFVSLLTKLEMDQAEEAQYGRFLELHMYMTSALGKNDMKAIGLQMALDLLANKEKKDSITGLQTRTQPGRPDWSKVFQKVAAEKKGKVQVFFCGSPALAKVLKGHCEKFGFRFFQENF
Chain of NADPH oxidase 4 (Homo sapiens) (Q9NPH5 whole entry, looked up): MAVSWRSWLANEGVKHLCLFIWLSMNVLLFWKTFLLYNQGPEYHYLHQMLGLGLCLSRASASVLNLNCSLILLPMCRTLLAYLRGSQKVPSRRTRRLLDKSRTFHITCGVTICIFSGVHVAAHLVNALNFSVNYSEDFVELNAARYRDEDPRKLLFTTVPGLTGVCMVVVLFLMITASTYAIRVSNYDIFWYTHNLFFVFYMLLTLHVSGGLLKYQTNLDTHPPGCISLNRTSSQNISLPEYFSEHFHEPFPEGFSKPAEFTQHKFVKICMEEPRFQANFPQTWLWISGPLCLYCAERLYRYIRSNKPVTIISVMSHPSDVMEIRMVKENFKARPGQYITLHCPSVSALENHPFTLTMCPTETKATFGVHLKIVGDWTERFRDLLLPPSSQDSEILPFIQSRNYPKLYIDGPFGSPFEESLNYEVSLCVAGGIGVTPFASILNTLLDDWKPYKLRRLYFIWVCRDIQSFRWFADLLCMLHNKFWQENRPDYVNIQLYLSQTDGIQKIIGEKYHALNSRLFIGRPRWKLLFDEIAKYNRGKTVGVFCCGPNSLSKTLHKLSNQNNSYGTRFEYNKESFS

In the case of `O=C1[C@H]2[C@H]3[C@H](O)[C@H](O)CC(=NOC[C@@H](O)COCc4ccco4)[C@@H]3CC[C@H]2C(=O)N1Cc1ccc2c(c1)OCO2`, the composite z-score in experiment [1] was 0.0191; in [6], -0.436; in experiment [7] it was -0.218; in [8], 3.38; in experiment [9], 3; in experiment [10] it was 1.55. This compound came in with a composite z-score in [12] of -0.0984. In addition, the z-score in experiment [2] was -0.0292 (inactive); in [3], 0.878 (inactive); in experiment [4], -0.0199 (inactive); in [5], 0.506 (inactive); in experiment [11] it was 1.56 (inactive); in [13] it was 30 (active). The z-score in experiment [14] is 4.77 (inactive); in [15] it was 0.826 (inactive); in [16] it was 1.01 (inactive); in experiment [17], 0.236; in [18] it was -2.68 (inactive); in [19], 0.499 (inactive). This compound also yielded a z-score in experiment [20] of 0.351.

For the compound `COC(=O)[C@H](C)NC(=O)CCC1CC(OC(=O)NCc2ccc3c(c2)OCO3)CC2(CCCC(COC(=O)NCc3ccccc3)O2)O1` (stereo not given in full), the composite z-score in [1] was 0.298; in experiment [6], 0.115; in experiment [7], -0.0136; in experiment [8], 0.283; in [9] it was 0.177; in experiment [10], 1.38. In addition, the composite z-score in experiment [12] was -0.0061. The z-score is -0.268 (inactive) in experiment [2]; -0.801 (inactive) in experiment [3]; -0.345 (inactive) in experiment [4]; -0.169 (inactive) in [5]; 1.07 (inactive) in [11]; 1.08 (inactive) in experiment [13]. Also, the z-score in [14] is 0.0056 (inactive); in experiment [15] it was 0.049 (inactive); in experiment [16], 0.272 (inactive); in experiment [17], 0.307; in experiment [18], 0.154 (inactive); in experiment [19] it was 1.22 (inactive). The z-score in experiment [20] was 0.654.

With `CC(C)CON=C1C[C@@H](O)[C@@H](O)[C@@H]2[C@@H]3C(=O)N(c4ccc(F)cc4F)C(=O)[C@@H]3CC[C@@H]12`, the composite z-score in experiment [1] is -0.0608; in experiment [6] it was 0.744; in experiment [7] it was -0.0719; in [8], 1.29; in [9], 0.218; in experiment [10], 0.583. In addition, the composite z-score in experiment [12] was -0.0984. In addition, the z-score in [2] was -3.38 (inactive); in experiment [3], -0.419 (inactive); in experiment [4] it was 0.151 (inactive); in experiment [5], 0.391 (inactive); in experiment [11], -0.177 (inactive); in [13] it was 1.3 (inactive). The z-score in experiment [14] was -0.913 (inactive); in experiment [15] it was -0.116 (inactive); in [16], -2.29 (inactive); in experiment [17], -0.164; in [18] it was -1.11 (inactive); in experiment [19], -1.87 (inactive). In experiment [20], the z-score is -3.22.

For the compound `CC(CCN1CCCCc2nc(C)c(C)cc21)=NOC[C@@H](O)[C@H]1O[C@@H]2OC(C)(C)O[C@@H]2[C@H]1O`, the composite z-score is 0.228 in [1]; -0.0979 in [6]; -0.248 in experiment [7]; 0.477 in experiment [8]; 0.296 in [9]; 1.62 in [10]. In experiment [12], this compound registered a composite z-score of -0.265. For the same compound, the z-score in experiment [2] was 1.06 (inactive); in experiment [3] it was -0.0386 (inactive); in experiment [4], -0.0824 (inactive); in [5] it was 1.41 (inactive); in experiment [11], -1.25 (inactive); in experiment [13], 0.422 (inactive). The z-score in experiment [14] was 0.726 (inactive); in [15] it was 0.637 (inactive); in experiment [16] it was 0.244 (inactive); in experiment [17] it was -0.67; in experiment [18], 0.0801 (inactive); in experiment [19], 0.413 (inactive). This compound yielded a z-score in [20] of -0.216.

For `CCOC(=O)CCN1C(=O)[C@H]2[C@H]3[C@H](O)[C@H](O)CC(=NOCC=C(C)CCC=C(C)C)[C@H]3CC[C@H]2C1=O`, the composite z-score was 0.0888 in experiment [1]; 0.344 in experiment [6]; 0.12 in experiment [7]; 0.703 in experiment [8]; 0.355 in experiment [9]; -0.423 in [10]. The compound further showed a composite z-score in experiment [12] of 0.148. The z-score is -0.148 (inactive) in experiment [2]; 1.18 (inactive) in experiment [3]; 0.153 (inactive) in experiment [4]; 0.462 (inactive) in experiment [5]; 1.04 (inactive) in experiment [11]; 1.09 (inactive) in [13]. The z-score was 0.887 (inactive) in experiment [14]; 1.25 (inactive) in experiment [15]; 0.378 (inactive) in experiment [16]; 0.199 in [17]; -4.23 (inactive) in experiment [18]; 0.943 (inactive) in experiment [19]. The compound further displayed a z-score in experiment [20] of 0.546.

On to `CCCNC(=O)OC[C@H]1O[C@H](CCON=C2c3cc(OC)ccc3O[C@H](c3cccc(OC)c3)[C@H]2O)C=C[C@@H]1Oc1ccc(OC)cc1`, for which the composite z-score in [1] is 0.298; in experiment [6], 0.474; in [7], -0.0011; in [8], 0.442; in experiment [9], 0.818; in experiment [10], 0.436. In experiment [12], this compound registered a composite z-score of -0.0637. In addition, the z-score in experiment [2] is -0.69 (inactive); in experiment [3] it was 0.298 (inactive); in experiment [4], 4.37 (inactive); in experiment [5], 0.469 (inactive); in experiment [11], 0.447 (inactive); in experiment [13] it was 3.13 (inactive). Besides, the z-score in [14] is 0.855 (inactive); in experiment [15] it was 0.431 (inactive); in experiment [16] it was 0.563 (inactive); in experiment [17], -0.641; in experiment [18], 0.461 (inactive); in experiment [19], 0.455 (inactive). In experiment [20], this compound returned a z-score of -0.473.

For `COC(=O)CC=C[C@@H](C)[C@@H](C=NOC(C)CN1CCCCc2nc(C)c(C)cc21)NS(=O)(=O)c1ccc(C)cc1` (stereo not given in full), the composite z-score is 0.104 in experiment [1]; -0.343 in [6]; -0.0221 in [7]; 1.05 in [8]; 0.705 in experiment [9]; 0.56 in experiment [10]. The compound also gave a composite z-score in experiment [12] of 0.236. In addition, the z-score in experiment [2] is 0.453 (inactive); in experiment [3], 0.89 (inactive); in experiment [4] it was -0.882 (inactive); in [5], 0.877 (inactive); in experiment [11], 0.599 (inactive); in experiment [13] it was -0.193 (inactive). In addition, the z-score was 0.36 (inactive) in experiment [14]; 0.151 (inactive) in experiment [15]; 0.0733 (inactive) in experiment [16]; -0.134 in [17]; -0.397 (inactive) in [18]; 0.339 (inactive) in experiment [19]. In experiment [20], this compound registered a z-score of 0.266.

Take `COC(=O)C1=C(C)N(Cc2ccccc2)C2=C3C(=O)OCC[C@@H]3[C@@](O)(C(=O)OC)C(=O)N2[C@@H]1c1ccccc1`: the composite z-score is 0.226 in experiment [1]; 0.299 in [6]; -0.0221 in [7]; -0.154 in [8]; 0.319 in experiment [9]; 0.404 in experiment [10]. The compound also registered a composite z-score in experiment [12] of -0.286. Further, the z-score is -0.0119 (inactive) in [2]; -0.356 (inactive) in [3]; 4.9 (inactive) in experiment [4]; -1.1 (inactive) in [5]; 0.884 (inactive) in [11]; 0.121 (inactive) in [13]. Besides, the z-score in experiment [14] was 0.132 (inactive); in experiment [15], 0.0954 (inactive); in [16] it was 0.126 (inactive); in [17], 0.0012; in experiment [18], 0.0769 (inactive); in [19] it was -0.0428 (inactive). For the same compound, in experiment [20], the z-score amounted to 0.251.

Source of the values: PubChem BioAssay.
